Bioassay records deposited in PubChem BioAssay by National Center for Advancing Translational Sciences (NCATS).
A selection: hits, their analogues and other compounds. The true share with any hit is near 19%.
HT1080 IDH1KD tx – HT-1080 IDH1 knockdown cell toxicity (counter line); AID 686971; Potency, µM (series often up to 46.1 µM), for inactives: at the highest dose activity, negative = toxicity, most hits filed as cytotoxic; 360,000 tested, 2% active; HT-1080 IDH1 knockdown viability, ATP luminescence, 48 h;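 note: potency is the fitted concentration of half-maximal effect; 0% = DMSO wells and -100% = cell-free medium wells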
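Using the IDH1-knockdown HT-1080 line run in the same batch and compound series as the NT line, viability after 48 h at 37 °C was determined by CellTiter-Glo luminescence and expressed as % activity.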
TDP1 cell CPT – growth inhibition of DT40 Tdp1-/-;hTDP1 cells with camptothecin (screen for TDP1 inhibitors). AID 686979. Potency, µM (doses to about 46.2 µM), for the others: top-dose activity change, negative = growth inhibition, most hits filed as inhibitors. 420,000 tested, 12% active. chicken DT40 Tdp1-/-;hTDP1 cells + 20 nM CPT, ATP luminescence, 48 h; note: potency is the fitted concentration of half-maximal effect; nearly all actives have a fitted effect of over 55% in size
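Chicken DT40 Tdp1-/- cells stably complemented with human TDP1 were seeded at 400 cells/well in medium containing 20 nM camptothecin, exposed to pin-transferred compounds, and grown at 37 °C for at least 48 hr. Viability was read as ATP luminescence.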
DT40 TDP1 no CPT – qHTS for Inhibitors of human tyrosyl-DNA phosphodiesterase 1 (TDP1): qHTS in cells in absence of CPT; Potency, µM (titrated, usually from 46.2 µM), for the others: top-dose activity change, negative = growth inhibition, hits mostly inhibitors; 420,000 tested, 15% active; DT40 Tdp1-/- hTDP1 cells, no CPT, ATP luminescence, 48 h; note: potency is the fitted concentration of half-maximal effect; nearly all actives have a fitted effect of over 55% in size
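Cells were dispensed at 400 per well, compounds added by pin tool, plates incubated ≥48 hr at 37 °C, then CellTiter-Glo added for 30 min at room temperature before luminescence reading. Line: DT40 Tdp1-/- complemented with hTDP1; camptothecin omitted.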
HT1080NT lethal – kills 2HG-producing HT-1080-NT fibrosarcoma cells | HT-1080-NT fibrosarcoma viability, CellTiter-Glo ATP luminescence, 48 h | Potency, µM (titrated, usually from 46.1 µM), for the others: top-dose activity, negative = less viability, usual class: cytotoxic | 360,000 tested, 1.6% active | AID 686970;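 note: NT is the 2HG producing partner of a matched IDH1 knockdown line; potency is the fitted concentration of half-maximal effect; 0% = DMSO-treated cells and -100% = media-only wells without cells; nearly all actives have a fitted effect of over 55% in size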
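HT-1080-NT; 750 cells/well; 5% FBS RPMI; 48 h compound, 37 degrees C; CellTiter-Glo luminescence; curve fitting and curve-class assignment.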
IL-1B inflam inh – inhibitors of inflammasome signaling (IL-1 beta secretion); THP-1 LPS/ATP IL-1B secretion, AlphaLISA, 16 h; hits give low values; activity change, % at 57.5 µM; 360,000 tested, 4.7% active; AID 743279; in the data active = activity change below about -50%; inconclusive = mostly about -30% to -49%
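THP-1 cells pretreated 1 hr with compounds (up to 57.5 uM final), then stimulated with LPS (250 ng/mL final) plus ATP (1.25 mM final); secreted IL-1B measured by AlphaLISA after 16 hr, decreased signal indicating inhibition.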
uPA generation – blocks generation of uPA at the cell surface; 330,000 tested, 0.31% active; AID 540303; cell surface uPA generation assay, qHTS; Potency, µM (doses to about 38.3 µM), without a hit: at the top dose activity change, negative = inhibition, most hits filed as inhibitors; active = well fitted inhibition curve with a large enough effect; inconclusive = small, poorly fitted or top-dose-only effect; inactive = no such curve, though single readings can be large or run the other way; tested in mouse RAW 264.7 cells; note: potency is the fitted concentration of half-maximal effect; nearly all actives have a fitted effect of over 55% in size
Starred values were filed as active, the others as inactive; ? = inconclusive; . = no result shown. Unless noted, calls come from the whole dose curve; as a rule, active = well fitted curve in the direction sought with a large enough effect; inconclusive = small, poorly fitted or top-dose-only effect, or another doubt; inactive = no such curve, though single readings can be large; an effect the other way counts as inactive or inconclusive. Unless noted, % is set by controls: 0 for no effect and ±100 for the full control effect.

SMILES | HT1080 IDH1KD tx | TDP1 cell CPT | DT40 TDP1 no CPT | HT1080NT lethal | IL-1B inflam inh | uPA generation
O=S(=O)(c1ccc(NC(=S)NCc2cccnc2)cc1)N1CCCCC1 | 10.3µM* | 8.2µM* | 6.51µM* | ? | 12.8 | -8.9%
O=C(/C=C/c1ccccc1)Nc1ccc(Cl)cn1 | 4.61µM* | 2.59µM* | 3.26µM* | ? | 0.0 | -7.5%
CC(=O)N1c2ccc(S(=O)(=O)NCC3CCC(C(=O)NCCC(C)C)CC3)cc2CC1C (stereo not drawn) | . | 14.6µM* | 16.4µM* | . | . | .
O=CNc1cc(-c2ccsc2)cn2c(-c3ccccc3)cnc12 | ? | 16.4µM* | 20.6µM* | ? | 24.2 | .
c1ccc(Cn2nnnc2C(c2cccs2)N2CCc3ccccc3C2)cc1 (stereo not drawn) | ? | ? | 29.1µM* | ? | -1.5 | -17.4%
COc1ccc(CCNC(=O)CSCc2ccc([N+](=O)[O-])cc2)cc1 | 11.3% | -9.0% | -23.5% | -1.3% | 7.4 | -1.5%
COc1cccc(OC)c1OCCN1CCN(C(c2ccccc2)c2ccccc2)CC1 | -29.0% | ? | ? | -24.2% | -52.7* | -28.0%
CN(Cc1ccc(F)cc1)C(=O)CN1CCN(S(=O)(=O)c2ccc3c(c2)OCCCO3)CC1 | 4.4% | -26.1% | ? | -3.1% | -27.2 | .
CN(C)c1ccc(N=Nc2ccccc2C(=O)OCC(=O)N(C)C2CCCCC2)cc1 | 21.7% | 7.5% | -14.4% | 24.1% | -4.7 | 3.5%
Cc1noc(C)c1-c1ccc(C(=O)NCCC(F)(F)F)c2occc12 | 8.0% | 14.6µM* | ? | 11.3% | 1.9 | .
N#Cc1c(Cl)nsc1NN | ? | ? | ? | ? | -63.7* | -2.8%
O=C(N/N=C/c1cc([N+](=O)[O-])ccc1Cl)c1cnccn1 | ? | 3.26µM* | 5.8µM* | 4.11µM* | 24.9 | -12.6%
Cc1ccc(NC(=O)CSc2nnc(C3CC3)n2C)cc1S(=O)(=O)N1CCCCC1 | -0.8% | -5.7% | -6.3% | 3.0% | 24.4 | 5.1%
CN(C(=O)COc1ccc(Oc2ccccc2)cc1)C1CCS(=O)(=O)C1 (stereo not drawn) | -20.4% | -11.8% | -15.4% | -14.2% | 3.8 | 0.0%
CC1CCN2c3ccccc3CC3(C(=O)OC(C)(C)OC3=O)C2C1 (stereo not drawn) | . | ? | 10µM* | . | . | .
Cc1noc(C)c1-c1ccc(C(=O)NCC(C)C)c2occc12 | 4.7% | ? | ? | 11.2% | -1.0 | .
CC1(C)CC(=O)c2c(O)cc(OCC(=O)N3CCN(c4ccc(F)cc4)CC3)cc2O1 | -5.3% | ? | ? | -0.1% | -54.8* | 5.8%
COc1ccc(-c2nc3sc(CCNC(=O)C(=O)Nc4ccccc4C#N)c(C)n3n2)cc1 | . | -9.0% | -20.5% | . | . | .
Cc1cc(C)cc(NC(=O)N2CCN(C)c3ncccc32)c1 | . | 9.1% | 1.9% | . | . | .
S=C(NCCc1cccc(Cl)c1)NC1CCCCC1 | ? | ? | 20.6µM* | ? | -6.9 | 3.6%
CC[n+]1c(/C=C(\C)OC)sc2ccccc21 | 10.7% | -5.9% | -15.7% | 20.5% | -20.5 | 0.8%
Cc1ccccc1OCC(=O)NCC(=O)OC(c1ccccc1)c1ccccc1 | . | -9.2% | -12.3% | . | . | .
COC(=O)c1ccc(C(=O)Nc2ccc3nc(-c4ccncc4)[nH]c3c2)cc1 | 11.5% | ? | -12.0% | -0.9% | -24.2 | -2.6%
CC1(C(=O)Nc2ccccc2Br)CCN1C(=O)Cc1ccccc1Cl (stereo not drawn) | 19.4% | -22.8% | -21.1% | ? | 11.3 | .
CCOc1ccc(NC(=O)Nc2ccccc2SC)cc1 | -23.5% | ? | 23.1µM* | -22.3% | ? | .
